Reference: PubChem BioAssay (Tox21)
Results filed as inconclusive are left out. Active and inactive are the calls of the source. Unless noted, calls follow the shape of the dose curve; as a rule, active = well fitted curve in the direction sought with a large enough effect in the repeat runs; inconclusive = weak or mixed curves; inactive = no such curve, though single readings can be large; an effect the other way counts as inactive or inconclusive.

Assays:
[1] = A CellTox Green Cytotoxicity Assay to monitor cytotoxicity in HepG2 cells - 8 hour (AID 1224890); also: nearly all actives have a fitted effect of over 45% in size
Outline: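 Using 1536-well format, dye-containing HepG2 suspension was seeded, allowed 5 h at 37 C/5% CO2, dosed by pintool with compounds, positive and negative controls, and imaged for fluorescence across 40 h.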

[2] = qHTS assay to identify small molecule antagonists of the estrogen receptor alpha (ER-alpha) signaling pathway using the BG1 cell line in the presence of 0.1 nM 17-beta-estradiol - cell viability counter screen (AID 1259241); also: nearly all actives have a fitted effect of over 40% in size
Outline: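 VM7Luc4E2 cells (endogenous full-length ER-alpha, 4xERE-luciferase), cultured 5 days in charcoal-stripped serum, exposed to compounds with 0.1 nM 17beta-estradiol (final) for 22 hr at 37C. Viability read in same wells as live-cell protease fluorescence after 30 min.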

[3] = qHTS assay to identify small molecule antagonists of the androgen receptor (AR) signaling pathway using the MDA cell line in the presence of 0.5 nM R1881 - cell viability counter screen (AID 1259242); also: nearly all actives have a fitted effect of over 45% in size
Outline: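 Viability of MDA-kb2 cells was multiplexed with the luciferase AR readout; after 16 hr with compounds and R1881 at 0.5 nM final, CellTiter-Fluor fluorescence was recorded.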

[4] = molecular target: Estrogen receptor (Homo sapiens) (UniProt P03372); assay: qHTS assay to identify small molecule antagonists of the estrogen receptor alpha (ER-alpha) signaling pathway using the BG1 cell line in the presence of 0.1 nM 17-beta-estradiol (AID 1259244); also: nearly all actives have a fitted effect of over 50% in size
Sequence of Estrogen receptor (Homo sapiens) (P03372 whole entry, looked up): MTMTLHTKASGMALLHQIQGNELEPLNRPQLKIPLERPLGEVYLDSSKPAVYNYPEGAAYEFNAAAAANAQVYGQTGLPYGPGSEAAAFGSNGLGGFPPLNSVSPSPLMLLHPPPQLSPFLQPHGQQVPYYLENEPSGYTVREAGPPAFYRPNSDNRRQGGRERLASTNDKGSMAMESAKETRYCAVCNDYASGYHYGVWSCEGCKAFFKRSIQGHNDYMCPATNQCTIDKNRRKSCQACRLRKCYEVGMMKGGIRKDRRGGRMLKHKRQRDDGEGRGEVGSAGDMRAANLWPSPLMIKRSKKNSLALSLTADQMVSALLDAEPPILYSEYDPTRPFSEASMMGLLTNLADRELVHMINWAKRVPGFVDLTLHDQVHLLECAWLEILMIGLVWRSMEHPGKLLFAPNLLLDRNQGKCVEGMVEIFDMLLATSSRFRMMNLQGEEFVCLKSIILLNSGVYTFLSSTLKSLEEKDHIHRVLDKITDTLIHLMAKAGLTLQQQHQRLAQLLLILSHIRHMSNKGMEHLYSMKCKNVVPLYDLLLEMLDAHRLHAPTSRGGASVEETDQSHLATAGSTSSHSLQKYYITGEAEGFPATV
Outline: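 Estradiol at 0.1 nM (final) stimulates the endogenous ER-alpha of VM7Luc4E2 cells carrying an ERE-driven luciferase; compounds are co-incubated 22 h at 37C and luciferase output quantified by luminescence.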

[5] = qHTS assay to identify small molecule phospholipidosis (PLD) inducers (AID 1259344; active = well fitted curve in the direction sought with a large enough effect; an effect the other way counts as inactive or inconclusive)
Outline: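 HepG2 cells grown on collagen I take up LipidTOX Red while exposed to compound for 24 h; after fixation they are imaged at 20x and pit metrics are extracted.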

[6] = qHTS assay to identify small molecule HDAC inhibitors (AID 1259364); also: potency is read from the fitted curve at half-maximal effect;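 also: wild-type HCT-116 cells with endogenous class I/II HDAC activity; nearly all actives have a fitted effect of over 45% in size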; as to activity change, negative = inhibition: top concentration of the series differs between compounds
Outline: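 Read-out: luminescence of HDAC-Glo I/II reagent, 30 min RT, reflecting class I/II deacetylase activity in whole HCT-116 cells pre-exposed 2 h to DMSO-dissolved compounds.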

[7] = qHTS assay to identify small molecule HDAC inhibitors - cell viability counter screen (AID 1259365); also: series mostly up to about 92 µM; nearly all actives have a fitted effect of over 50% in size
Outline: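 Wild-type HCT-116 cells, 1,500/well, cultured overnight, then compound-treated 2 h at 37 C. Viability measured as ATP luminescence with CellTiter-Glo after 30 min at room temperature.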

[8] = qHTS assay to identify small molecule agonists of the sonic hedgehog signaling (Shh) pathway - cell viability counter screen (AID 1259366); also: nearly all actives have a fitted effect of over 50% in size
Outline: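 NIH/3T3-derived Gli1-Luc reporter cells, 2,000 per well, received compound after 4 h and were treated about 23 h at 37C. Viability measured in the same wells by CellTiter-Fluor fluorescence after 1 h.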

[9] = qHTS assay to identify small molecule antagonists of the sonic hedgehog signaling (Shh) pathway - cell viability counter screen (AID 1259367); also: nearly all actives have a fitted effect of over 55% in size
Outline: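 After a 4 hr settling period, 3T3 Gli1-Luc cells were treated with DMSO-dissolved chemicals and conditioned medium, kept 24 hr at 37C in 5% CO2, and assayed for viability by CellTiter-Fluor fluorescence following 1 hr reagent incubation.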

[10] = qHTS assay to identify small molecule agonists of the sonic hedgehog signaling (Shh) pathway (AID 1259368; calls by dose curve;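 also: NIH/3T3-derived 3T3Gli1-Luc cells carrying a stable Gli1-driven firefly luciferase reporter; series mostly up to about 92 µM; nearly all actives have a fitted effect of over 15% in size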)
Outline: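 A Gli1 transcriptional response element controlled firefly luciferase in 3T3Gli1-Luc cells. Compounds and a positive control were added 4 hr after plating, and cells were incubated a further 24 hr at 37 C before luminescence detection.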

[11] = qHTS assay to identify small molecule antagonists of the sonic hedgehog signaling (Shh) pathway (AID 1259369; calls by dose curve; also: nearly all actives have a fitted effect of over 45% in size)
Outline: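 For antagonist detection, the reporter line received test compounds together with conditioned medium, incubated 24hr at 37 C, 5% CO2, then luminescence was recorded following 30min room-temperature luciferase reagent incubation.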

[12] = qHTS assay to identify small molecule agonists of the androgen receptor (AR) signaling pathway in the presence of an antagonist - cell viability counter screen (AID 1259379);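 also: MDA-kb2 human breast cancer cells carrying an MMTV luciferase reporter; series mostly up to about 92 µM; nearly all actives have a fitted effect of over 25% in size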
Outline: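 Seed MDA-kb2 at 3,000 cells/well; incubate 5 hr, 37C, 0% CO2. Add nilutamide to 3.0uM final, then pin compounds at 15 concentrations. Incubate 16 hr. Add CellTiter-Fluor at 15 hr, read fluorescence after 1 hr.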

[13] = qHTS assay to identify small molecule agonists of the estrogen receptor beta (ER-beta) signaling pathway - cell viability counter screen (AID 1259380); also: nearly all actives have a fitted effect of over 30% in size
Outline: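 CellTiter-Glo read, 30 min RT, same wells as bla assay; cells ER-beta-UAS-bla HEK293T; 16 hr compound, 37C; medium 2% charcoal-stripped FBS.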

[14] = qHTS assay to identify small molecule antagonists of the estrogen receptor beta (ER-beta) signaling pathway - cell viability counter screen (AID 1259382); also: series mostly up to about 92 µM; nearly all actives have a fitted effect of over 55% in size
Outline: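 In this multiplexed counter screen, cells were seeded at 2,000 per well in medium with 2% charcoal-stripped FBS and incubated 6 hr before compound and 1nM final E2 were added. Sixteen hours later, ATP-based luminescence reported viability.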

[15] = qHTS assay to identify small molecule agonists or antagonists of the thyroid stimulating hormone receptor (TSHR) signaling pathway - wild type cell line counter screen (AID 1259384; calls by dose curve)
Outline: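 Wild-type HEK293 cells were plated 18 h at 37 C/5% CO2, pin-dosed with compound plus Ro20-1724 medium, held 30 min at room temperature, then given cAMP-d2 and anti-cAMP-cryptate; fluorescence was read after 1 h. Fifteen concentrations, triplicate.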

[16] = molecular target: Androgen receptor (Homo sapiens) (UniProt P10275); assay: qHTS assay to identify small molecule antagonists of the androgen receptor (AR) signaling pathway using the MDA cell line in the presence of 0.5 nM R1881 (AID 1259243); also: nearly all actives have a fitted effect of over 50% in size
Sequence of Androgen receptor (Homo sapiens) (P10275 whole entry, looked up): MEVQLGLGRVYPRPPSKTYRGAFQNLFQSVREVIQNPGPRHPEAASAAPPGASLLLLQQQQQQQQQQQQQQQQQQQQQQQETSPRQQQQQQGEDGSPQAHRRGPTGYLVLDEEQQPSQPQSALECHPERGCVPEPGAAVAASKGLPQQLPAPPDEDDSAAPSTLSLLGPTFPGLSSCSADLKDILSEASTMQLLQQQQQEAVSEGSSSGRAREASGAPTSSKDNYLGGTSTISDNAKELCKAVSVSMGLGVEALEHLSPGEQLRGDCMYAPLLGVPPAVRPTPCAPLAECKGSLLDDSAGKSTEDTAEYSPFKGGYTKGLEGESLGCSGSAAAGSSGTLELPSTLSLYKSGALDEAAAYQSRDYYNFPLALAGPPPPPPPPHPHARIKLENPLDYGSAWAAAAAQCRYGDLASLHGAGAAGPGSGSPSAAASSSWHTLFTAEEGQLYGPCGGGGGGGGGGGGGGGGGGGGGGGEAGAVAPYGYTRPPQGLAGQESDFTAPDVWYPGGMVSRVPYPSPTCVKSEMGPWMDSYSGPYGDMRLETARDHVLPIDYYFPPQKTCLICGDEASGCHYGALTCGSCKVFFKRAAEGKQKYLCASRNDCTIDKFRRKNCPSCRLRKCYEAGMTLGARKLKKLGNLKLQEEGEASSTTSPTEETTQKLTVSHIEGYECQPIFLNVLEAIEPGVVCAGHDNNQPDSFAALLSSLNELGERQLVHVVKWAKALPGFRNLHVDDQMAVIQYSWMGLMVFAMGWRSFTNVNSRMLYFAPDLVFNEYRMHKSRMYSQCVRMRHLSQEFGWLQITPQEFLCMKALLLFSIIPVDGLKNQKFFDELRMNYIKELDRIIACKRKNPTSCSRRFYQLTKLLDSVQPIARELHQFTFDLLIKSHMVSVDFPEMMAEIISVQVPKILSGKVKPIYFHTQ
Outline: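 Reporter cells cultured without CO2 receive test chemicals, then 0.5 nM R1881 final; after 16 hr at 37C, ONE-Glo is added and light output recorded.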

[17] = molecular target: Androgen receptor (Homo sapiens) (UniProt P10275); assay: qHTS assay to identify small molecule agonists of the androgen receptor (AR) signaling pathway in the presence of an antagonist (AID 1259381; calls by dose curve; also: nearly all actives have a fitted effect of over 15% in size)
Outline: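 Test compounds at 15 concentrations were incubated for 16hr with MDA-kb2 reporter cells in presence of 3.0uM nilutamide (final). Signal: ONE-Glo luciferase luminescence.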

[18] = molecular target: Estrogen receptor beta (Homo sapiens) (UniProt Q92731); assay: qHTS assay to identify small molecule agonists of the estrogen receptor beta (ER-beta) signaling pathway (AID 1259377; active = well fitted activation curve with a large enough effect in the signal ratio in the repeat runs, not every such curve was filed as active; the % refers to the signal ratio)
Sequence of Estrogen receptor beta (Homo sapiens) (Q92731 whole entry, looked up): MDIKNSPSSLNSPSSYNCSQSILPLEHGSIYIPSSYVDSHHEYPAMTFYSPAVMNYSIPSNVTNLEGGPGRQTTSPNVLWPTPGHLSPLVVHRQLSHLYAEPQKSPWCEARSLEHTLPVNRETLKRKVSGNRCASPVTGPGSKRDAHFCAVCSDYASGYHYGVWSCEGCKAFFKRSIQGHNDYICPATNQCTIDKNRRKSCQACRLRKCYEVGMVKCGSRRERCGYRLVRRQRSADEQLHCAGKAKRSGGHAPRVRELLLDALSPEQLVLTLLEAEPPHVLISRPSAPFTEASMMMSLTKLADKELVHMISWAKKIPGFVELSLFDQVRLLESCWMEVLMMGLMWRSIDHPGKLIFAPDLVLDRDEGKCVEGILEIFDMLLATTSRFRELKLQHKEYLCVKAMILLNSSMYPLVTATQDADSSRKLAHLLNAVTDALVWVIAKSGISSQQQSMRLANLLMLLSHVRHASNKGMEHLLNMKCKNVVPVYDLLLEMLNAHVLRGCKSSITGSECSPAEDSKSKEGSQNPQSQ
Outline: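 ER-beta-UAS-bla HEK293T cells in medium with 2% charcoal-stripped FBS were exposed to compounds for 16 h at 37C. Beta-lactamase reporter activity was read as fluorescence after 2 h with LiveBLAzer B/G FRET substrate at room temperature.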

[19] = molecular target: Estrogen receptor beta (Homo sapiens) (UniProt Q92731); assay: qHTS assay to identify small molecule antagonists of the estrogen receptor beta (ER-beta) signaling pathway (AID 1259378; active = well fitted inhibition curve with a large enough effect in the signal ratio in the repeat runs, not every such curve was filed as active; the % refers to the signal ratio)
Outline: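 ER-beta-UAS-bla HEK293T (GripTite) cells in 2% charcoal-stripped FBS medium were preincubated 6 hr at 37C, dosed with compound, then stimulated with 1 nM E2 (final) for 16 hr; beta-lactamase reporter read by B/G FRET fluorescence after 2 hr substrate loading.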

[20] = molecular target: Estrogen receptor (Homo sapiens) (UniProt P03372); assay: qHTS assay to identify small molecule agonists of the estrogen receptor alpha (ER-alpha) signaling pathway in the presence of an antagonist (AID 1259383; calls by dose curve; also: top concentration of the series differs between compounds; nearly all actives have a fitted effect of over 15% in size)
Outline: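 Stably transfected VM7Luc4E2 reporter cells, kept 5 days in charcoal-stripped serum, received ICI-182,780 at 10.0nM final before compound addition. Following 22hr incubation at 37C and 5% CO2, luciferase signal was read by luminescence.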
% is scaled to controls: 0 for no effect and ±100 for the full control effect.

Cc1cc2cc3c(C)cc(=O)oc3c(C)c2o1
inactive: outcome [1] | Potency [2] | outcome [3] | Potency [4] | outcome [5] | Potency [6] | outcome [7] | Potency [8] | Potency [9] | outcome [10] | Potency [11] | Potency [12] | Potency [13] | outcome [14] | outcome [15]

CC1(CO)CN(c2ccccc2)NC1=O (configuration not stated)
active: Potency [6] 24.3 µM
inactive: outcome [1] | Potency [2] | outcome [3] | Potency [16] | outcome [7] | Potency [8] | Potency [9] | outcome [10] | Potency [11] | Potency [12] | Potency [17] | outcome [15]

Cc1nc2n(c(=O)c1CCN1CCC(c3noc4cc(F)ccc34)CC1)CCC[C@H]2O
inactive: cytotoxicity increase [1] -0.979% [at 15.8 µM] | activity change, negative = cytotoxicity [2] 1.89% [at 19 µM] | viability change, negative = cytotoxic [3] 9.15% [at 19 µM] | activity change, negative = inhibition [4] 1.12% [at 19 µM] | outcome [5] | activity change, negative = inhibition [6] -1.31% [at 19 µM] | activity change, negative = cytotoxicity [7] -0.155% [at 19 µM] | viability change, negative = cytotoxic [8] -0.31% [at 19 µM] | viability change, negative = cytotoxic [9] -0.26% [at 19 µM] | activity change [10] -0.0213% [at 18.9 µM] | activity change, negative = inhibition [11] -4.73% [at 19 µM] | activation [18] 1.63% [at 19 µM] | activity, negative = inhibition [19] 0.444% [at 19 µM] | activity change, negative = cytotoxicity [12] -2.37% [at 19 µM] | activity change, negative = cytotoxicity [13] -7.67% [at 19 µM] | activity change, negative = cytotoxicity [14] 1.75% [at 19 µM] | activation [20] 0% [at 19 µM] | cAMP activity change [15] -2.33% [at 18.9 µM]

C=COCCOCCOCCOC=C
inactive: outcome [1] | Potency [2] | outcome [3] | Potency [16] | Potency [6] | outcome [7] | Potency [8] | Potency [9] | outcome [10] | Potency [11] | Potency [18] | outcome [19] | Potency [12] | Potency [13] | outcome [14] | outcome [15]

COc1ccc(-c2cc(=O)c3c(O)cc(O[C@@H]4O[C@H](CO[C@@H]5O[C@@H](C)[C@H](O)[C@@H](O)[C@H]5O)[C@@H](O)[C@H](O)[C@H]4O)cc3o2)cc1O
inactive: outcome [1] | Potency [2] | outcome [3] | Potency [4] | outcome [5] | Potency [6] | outcome [7] | Potency [8] | Potency [9] | outcome [10] | Potency [11] | Potency [18] | outcome [19] | Potency [12] | Potency [13] | outcome [14]

O=S(=O)(O)c1ccc2cc(O)c(S(=O)(=O)O)cc2c1
inactive: outcome [1] | Potency [2] | outcome [3] | Potency [4] | Potency [6] | outcome [7] | Potency [8] | Potency [9] | outcome [10] | Potency [11] | Potency [18] | outcome [19] | Potency [12] | Potency [13] | outcome [14] | outcome [20] | outcome [15]

COc1cc(C(=S)N2CCOCC2)cc(OC)c1OC
inactive: outcome [1] | Potency [2] | outcome [3] | Potency [4] | outcome [5] | Potency [6] | outcome [7] | Potency [8] | Potency [9] | outcome [10] | Potency [11] | Potency [18] | outcome [19] | Potency [12] | Potency [13] | outcome [14] | outcome [20] | outcome [15]

O=C(O)Cc1cn(-c2ccccc2)nc1-c1ccc(Cl)cc1
inactive: outcome [1] | Potency [2] | outcome [3] | Potency [4] | outcome [5] | Potency [6] | outcome [7] | Potency [8] | Potency [9] | outcome [10] | Potency [11] | Potency [12] | outcome [14] | outcome [15]
